Bioassay records from PubChem BioAssay.
A selection: hits, their analogues and other compounds. The true share with any hit is near 0.81%.
SRC1 inh: human NCOA1 inhibition. Q15788. HEK293 GAL4-SRC1 luciferase reporter, luminescence. inhibition, % at 3.6 µM. hit rate 0.12% among 360,000. AID 588354;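 active = inhibition above the campaign mean plus 3 SD, with each screening campaign given its own cutoff, cut at about 60% in these data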;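 note: 0% = DMSO treated cells and 100% = gossypol at 36 µM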
NR2F2 inh: inhibitors of human COUP-TFII (NR2F2); inhibition, % at 8.6 µM; HEK293T NGFI-A luciferase reporter, luminescence; hit rate 0.7% among 370,000; P24468; AID 686940;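 active = inhibition above a per-plate cutoff, mean inhibition of test wells between control levels plus 3 SD, cut at about 38% in these data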;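 note: cells cotransfected with COUP-TFII expression vector driving the NGFI-A reporter; 0% = median of COUP-TF2 test wells and 100% = reporter-only cells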
SRC2 inh: inhibits human steroid receptor coactivator 2 | Q15596 | HEK293 GAL4-SRC2 luciferase reporter, luminescence | inhibition, % at 9 µM | hit rate 0.17% among 370,000;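 active = inhibition above the mean inhibition of all tested compounds plus 3 SD, set per campaign, cut at about 52% in these data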;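 note: 0% = DMSO treated cells and 100% = cells given Gossypol at 36 µM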
NR5A2 inv ag: NR5A2 inverse agonism in reporter assay | HEK293T StAR-luciferase reporter, LRH-1 transfected, 24 h | inhibition, % at 3.6 µM | hit rate 0.13% among 360,000;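 active = inhibition above the mean inhibition of all tested compounds plus 3 SD, cut at about 73% in these data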;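 note: 0% = DMSO wells and 100% = reporter-only cells lacking LRH-1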
NCOA3 inh: human NCOA3 inhibition; Q9Y6Q9; HEK293 GAL4-SRC3 luciferase reporter, luminescence; inhibition, % at 3.6 µM; hit rate 0.17% among 360,000; AID 588352;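 active = inhibition above a per-campaign cutoff, the mean of all compounds plus 3 SD, cut at about 60% in these data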;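 note: 0% = DMSO-treated cells and 100% = gossypol-treated cells at 36 µM; higher means less SRC3-driven luciferase light from the GAL4 reporter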
Target sequence (Q9Y6Q9 whole entry, looked up, the tested form may be a part): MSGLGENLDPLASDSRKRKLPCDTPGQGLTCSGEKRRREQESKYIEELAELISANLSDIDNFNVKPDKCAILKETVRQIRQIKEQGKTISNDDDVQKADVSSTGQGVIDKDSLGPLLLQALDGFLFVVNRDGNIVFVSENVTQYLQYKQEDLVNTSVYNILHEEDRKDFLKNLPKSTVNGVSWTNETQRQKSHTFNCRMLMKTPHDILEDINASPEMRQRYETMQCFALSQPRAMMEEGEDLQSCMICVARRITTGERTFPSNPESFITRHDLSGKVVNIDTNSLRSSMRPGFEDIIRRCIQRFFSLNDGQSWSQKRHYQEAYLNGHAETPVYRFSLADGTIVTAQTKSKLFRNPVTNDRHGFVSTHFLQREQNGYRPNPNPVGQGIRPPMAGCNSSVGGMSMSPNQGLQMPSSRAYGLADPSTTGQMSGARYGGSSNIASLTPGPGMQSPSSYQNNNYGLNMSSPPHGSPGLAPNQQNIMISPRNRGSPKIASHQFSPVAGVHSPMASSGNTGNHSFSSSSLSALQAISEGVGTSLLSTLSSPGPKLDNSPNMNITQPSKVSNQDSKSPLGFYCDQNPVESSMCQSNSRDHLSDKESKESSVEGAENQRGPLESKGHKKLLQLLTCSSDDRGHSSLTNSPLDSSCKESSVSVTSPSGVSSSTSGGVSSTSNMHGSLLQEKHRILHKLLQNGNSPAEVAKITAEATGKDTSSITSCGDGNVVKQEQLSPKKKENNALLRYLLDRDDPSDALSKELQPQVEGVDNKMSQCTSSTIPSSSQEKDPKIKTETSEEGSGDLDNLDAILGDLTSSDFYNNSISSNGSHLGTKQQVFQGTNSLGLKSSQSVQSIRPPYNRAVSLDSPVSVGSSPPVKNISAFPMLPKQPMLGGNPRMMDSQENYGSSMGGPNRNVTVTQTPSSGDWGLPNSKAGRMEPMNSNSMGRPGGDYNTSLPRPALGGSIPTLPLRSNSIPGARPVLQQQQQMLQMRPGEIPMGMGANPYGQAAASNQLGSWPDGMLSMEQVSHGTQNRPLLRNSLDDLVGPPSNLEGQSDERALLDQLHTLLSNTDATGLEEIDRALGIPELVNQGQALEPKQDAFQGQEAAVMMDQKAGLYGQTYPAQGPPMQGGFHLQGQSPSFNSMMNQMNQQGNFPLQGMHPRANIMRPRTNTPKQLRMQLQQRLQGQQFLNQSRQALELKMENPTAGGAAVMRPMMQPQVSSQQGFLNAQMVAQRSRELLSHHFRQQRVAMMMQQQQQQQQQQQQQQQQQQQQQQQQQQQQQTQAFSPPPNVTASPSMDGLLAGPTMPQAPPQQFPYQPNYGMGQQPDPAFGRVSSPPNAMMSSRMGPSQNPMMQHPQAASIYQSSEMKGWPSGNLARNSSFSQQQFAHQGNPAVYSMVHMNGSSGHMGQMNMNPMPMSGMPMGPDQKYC
VP16 Luc counter: counter-screen for COUP-TFII antagonists: inhibitors of VP16. shares compounds with NR2F2 inh. inhibition, % at 8.5 µM. HEK293 Gal4-VP16 luciferase reporter, luminescence. AID 687007. hit rate 25% among 2,500; in the data active = inhibition above about 13%
NR2F2 inh conf: COUP-TFII (NR2F2) inhibition, confirmation assay; shares compounds with NR2F2 inh; HEK293 NGFI-A luciferase reporter, luminescence; inhibition, % at 8.5 µM; hit rate 45% among 2,500;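 active = mean inhibition over three repeats above a set limit taken from the earlier primary screen, cut at about 38% in these data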;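 note: 100% = cells given the luciferase reporter alone without the COUP-TF2 vector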
An asterisk follows results filed as active; . = not tested or not shown.

SMILES | SRC1 inh | NR2F2 inh | SRC2 inh | NR5A2 inv ag | NCOA3 inh | VP16 Luc counter | NR2F2 inh conf
O=C(Nc1ccc2[nH]ccc2c1)c1cc(-c2ccc(Cl)cc2)nc2ccccc12 | . | -14 | -40 | . | . | . | .
CC(C)c1ccc(C(=O)Nc2ccc(CN3CCOCC3)cc2)cc1 | 4 | 38* | -17 | 4 | 16 | -38 | 6
CCOC(=O)CCCNC(=O)OCCCN1CCC2(CCC(c3ccccc3)CC2)C1=O (centres undefined) | . | 10 | 8 | . | . | . | .
COc1ccc(NS(=O)(=O)c2ccc(-c3coc(C)n3)cc2)cc1OC | 5 | 52* | 29 | 50 | 27 | 9 | 59*
COc1ccccc1/C=C/C(=O)/C=C/c1ccccc1O | -12 | 33 | -39 | -7 | -27 | . | .
CCC(C)(C)c1ccc(OCCCC[n+]2cccc(C)c2C)c(C(C)(C)CC)c1 | 34 | 57* | -32 | 79* | 65* | 14* | 60*
COC(=O)C1CN(C(=O)OC(C)(C)C)C2=C1C(=O)CC(C)(C(=O)OC(C)(C)C)C2 (centres undefined) | . | -4 | -11 | . | . | . | .
CCc1sc(C(=O)Nc2ccc(OC)c(S(=O)(=O)N3CCOCC3)c2)cc1C | -6 | 2 | 22 | 14 | 12 | . | .
CCOC(=O)[C@]12CCCCC/C=C\1N(Cc1ccc(OC)cc1)C(=O)[C@H]2CC(=O)N1CCN(C(=O)c2ccco2)CC1 | . | -5 | 6 | . | . | . | .
Cc1cc(Nc2ccccc2)nc(NCc2ccccc2)n1 | 10 | 38* | 28 | 19 | 0 | -5 | 21
O=C(Nc1ccc(N2C(=O)[C@@H]3[C@H](C2=O)[C@@H]2C=C[C@H]3C2)c(Cl)c1)c1ccccn1 | . | -19 | . | . | . | . | .
Cc1ccc(C(=O)NC2CCCc3c2cnn3-c2ccc(F)cc2F)cn1 (centres undefined) | 26 | 56* | 29 | 26 | -9 | 5 | 59*
COc1ccc(CNc2cc(C)nc3ncnn23)c(OC)c1 | 22 | 65* | 16 | 32 | 4 | -5 | 35
Cc1nc2ccccn2c1C(=O)NNS(=O)(=O)c1ccc(C(C)(C)C)cc1 | 13 | 46* | 3 | 22 | 13 | 3 | 34
Cn1c(=O)oc2cc(S(=O)(=O)NCc3ccncc3)ccc21 | 14 | 44* | 24 | 26 | -1 | -8 | -4
CC(C)(C)c1ccc(-c2cn(-c3ccc(Br)cc3)c3[n+]2CCCS3)cc1 | 51 | 50* | 21 | 83* | 50 | 18* | 37
CCCCN1CCN(C2=Nc3ccccc3Sc3ccccc32)CC1 | . | 0 | 3 | . | . | . | .
CC(=O)c1cccc(NS(=O)(=O)c2ccc(NC(=O)N3CCCCC3)cc2)c1 | 14 | 56* | 24 | 39 | 32 | 14* | 44*
C=C1C(=O)[C@]23C[C@H]1CCC2[C@@]1(C)C(C[C@@H]3O)[C@](C)(C(=O)OC)CC[C@@H]1OC(C)=O (some centres undefined) | 23 | 49* | 59* | 83* | 45 | 64* | 52*
CC1(C)CC(=O)C=C(c2ccc(-c3cnc4ccccc4c3)cc2)C1=O | -26 | 42* | 16 | 7 | -23 | -62 | 78*
CC(=O)c1cccc(NC(=O)c2ccc(CN3CCc4ccccc4C3)cc2)c1 | 27 | 19 | -13 | 9 | 0 | . | .
O=C(O)c1ccc(N/N=C/c2ccc3nccnc3c2)cc1 | 37 | 67* | 68* | 41 | 62* | 17* | 59*
COc1ccc(-n2c(SCC(=O)Nc3ccc(OCc4ccccc4)cc3)nnc2-c2ccc(C)cc2)cc1 | . | -15 | -2 | . | . | . | .
C=C1CC2(CC(c3ccccc3)OC(c3ccccc3)C2)OC1=O (centres undefined) | -6 | 46* | 50 | 5 | -18 | 8 | -2
Cc1ccccc1CN1CCCCC(NC(=O)c2ccc(-c3ccccc3)cc2)C1=O (centres undefined) | . | 57* | 16 | . | . | -15 | 41*
SMILES | SRC1 inh | NR2F2 inh | SRC2 inh | NR5A2 inv ag | NCOA3 inh | VP16 Luc counter | NR2F2 inh conf
O=C(NCC1CCN(C(=O)C(=O)c2cc3ccccc3o2)CC1)c1ccc2c(c1)OCC2 | . | -12 | 13 | . | . | . | .
COC(=O)CN1CCN(C(=O)c2csc(N3CCOCC3)n2)CC1 | . | -5 | -2 | . | . | . | .
CCN(CC)C(=O)c1oc2ccc(S(=O)(=O)N3CC(C)CC(C)C3)cc2c1C (centres undefined) | -20 | 51* | 14 | 25 | 21 | 1 | 49*
CCC[N+]1(CC#CCC(c2ccccc2)c2ccccc2)CCCCC1 | 35 | 52* | 19 | 55 | 34 | 11 | 31
Cc1cccc(C(=O)N2CCc3cc(-c4nc(NC(=O)CN5CCCC5)sc4C)ccc32)c1 | -3 | 2 | -13 | 23 | 14 | . | .
Cc1c(C(=O)NCc2ccc(Cl)c(Cl)c2)sc(=O)n1Cc1ccc(S(=O)(=O)N(C)C)cc1 | 5 | 38* | -2 | 12 | 4 | 3 | 16
O=C(c1ccccc1)c1nn(-c2ccccc2)c(=O)cc1C(F)(F)F | -12 | 17 | -15 | 2 | 12 | . | .
C#CC[N+](C)(C)CCCCCCCC | 8 | 5 | 15 | 2 | 11 | . | .
CCOc1cccc(/C=N/NC(=S)Nc2ccccc2[N+](=O)[O-])c1O | 84* | 82* | 60* | 79* | 80* | 5 | 67*
CCC(C)(C)c1ccc(Oc2cccc(C(=O)O)c2)cc1 | -86 | -20 | -26 | -75 | -73 | . | .
COc1ccc(OC)c(CCNC(=O)Cn2nc(C)c3c(C)n(-c4ccc(C)cc4)nc3c2=O)c1 | 23 | 67* | 7 | 52 | 30 | 5 | 73*
Cc1nn(-c2nc3ccccc3[nH]2)c(=O)c2ccccc12 | 74* | 97* | 85* | 73* | 80* | 68* | 90*
CC(=O)OCCN1c2ccccc2Sc2cnccc21 | 21 | 37* | 37 | -12 | 36 | -5 | 12
COc1ccc(-n2c(SCC(=O)Nc3ccc(Oc4ccccc4)cc3)nnc2-c2ccco2)cc1 | . | -2 | 26 | . | . | . | .
CCCCCn1nnnc1C1(C)CCSCC(=O)N1Cc1ccco1 (centres undefined) | . | -5 | 11 | . | . | . | .
COCCN1CCN(c2cc(-c3ccccc3)nc3cc(-c4cccc(F)c4)nn23)CC1 | -1 | 47* | 30 | 23 | 2 | -6 | -3
CC1Sc2ccc(S(=O)(=O)N3CCC(C(=O)Nc4ccc(Cl)cc4)CC3)cc2NC1=O (centres undefined) | 3 | 66* | 23 | 22 | 18 | 16* | 73*
COc1ccc(CCN(C)C(=O)COc2ccc(C(=O)c3ccccc3)cc2)cc1OC | -1 | 5 | 3 | 22 | 14 | . | .
CCCC[C@H]1C2CC(OC(=O)Nc3ccccc3C)C(C2)[C@H]2CCCCN21 (some centres undefined) | . | -6 | 3 | . | . | . | .
Cc1ccc(NC(=O)C2CCN(c3ncccn3)CC2)cc1C | . | 19 | -15 | . | . | . | .
CCn1c2ccccc2c2cc(NC(=O)COC(=O)c3ccc(F)cc3F)ccc21 | . | 5 | 2 | . | . | . | .
S=C(NCCc1ccccc1)Nc1cccc2cnccc12 | 19 | 67* | 18 | 45 | 28 | 1 | 61*
